# M1 antag – human CHRM1 antagonism | P11229 | CHO-K1 hM1, Fluo-8 calcium fluorescence, ACh EC80 antagonist | inhibition, % at 3 µM | 1.3% of 360,000 active | AID 588852;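 active means percent inhibition above its own plate's cutoff, namely the mean of that plate's compound wells plus 3 SD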;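 further: peak over basal fluorescence ratio during 140 s after agonist addition; 0% = ACh EC80 plus DMSO and 100% = DMSO alone without agonist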
# Target sequence (P11229 whole entry, looked up): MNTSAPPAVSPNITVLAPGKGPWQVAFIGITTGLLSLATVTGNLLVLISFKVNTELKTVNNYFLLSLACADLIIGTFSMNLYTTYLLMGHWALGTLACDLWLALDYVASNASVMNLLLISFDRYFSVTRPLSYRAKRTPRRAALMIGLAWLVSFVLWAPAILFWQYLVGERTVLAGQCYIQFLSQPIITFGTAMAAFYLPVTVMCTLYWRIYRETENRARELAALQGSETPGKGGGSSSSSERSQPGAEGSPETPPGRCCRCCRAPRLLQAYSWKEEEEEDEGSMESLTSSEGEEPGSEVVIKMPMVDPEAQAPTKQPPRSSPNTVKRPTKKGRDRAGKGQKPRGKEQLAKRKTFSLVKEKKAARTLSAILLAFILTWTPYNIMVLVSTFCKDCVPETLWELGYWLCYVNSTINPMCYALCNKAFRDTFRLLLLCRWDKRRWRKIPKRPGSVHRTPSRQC
# CHRM1 PAM – human CHRM1 positive allosteric modulation; activation, % at 3 µM; CHO-K1 hM1, Fluo-8 calcium fluorescence, ACh EC20; 0% = ACh EC20, 100% = maximal ACh; 0.088% of 360,000 active; P11229; in the data active means activation above about 19%, passing the limit was not always enough
# CHO-K1 Ca antag – counter-screen for M1 antagonists: effect in parental CHO-K1 cells. inhibition, % at 3 µM. 0.6% of 360,000 active. AID 602250. ATP-induced calcium, Fluo-8 fluorescence;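 active means inhibition above a per-plate cutoff, the plate's mean sample inhibition plus 3 SD, cut at about 24% in these data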;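 further: 0% = DMSO plus EC80 ATP and 100% = DMSO alone without ATP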
# M1 ag – agonists of human M1 muscarinic receptor; P11229; CHO-K1 hM1, Fluo-8 calcium fluorescence, agonist mode; 0% DMSO, 100% acetylcholine EC100; activation, % at 3 µM; 0.33% of 360,000 active;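 active means activation above the run's mean compound activation plus 3 SD, cut at about 16% in these data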;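 further: peak over basal fluorescence ratio within a 140 s kinetic read after compound addition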
# CHO-K1 Ca ag – nonselective activator or artifact in parental CHO-K1 cells | activation, % at 3 µM | AID 602248 | 0.48% of 360,000 active | Fluo-8 calcium fluorescence; scaled to maximal ATP response, vehicle zero; in the data active means activation above about 15%;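 further: untransfected CHO-K1 host cells lacking M1 receptor as counterscreen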
# CHO-K1 Ca PAM – nonselective activator or artifact in parental CHO-K1 calcium assay; ATP EC20, Fluo-8 calcium fluorescence; 0% at ATP EC20, 100% at ATP max; activation, % at 3 µM; 0.02% of 360,000 active;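 active means activation above the run cutoff, the mean activation of all test compounds plus 3 SD, cut at about 40% in these data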;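 further: peak over basal fluorescence ratio in a 140 s read after ATP addition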
# * = called active by the depositor; ! = not active in a repeat. Only some compounds are listed: those with a hit (about 2.3% of all), similar ones and a draw of the others.
SMILES,M1 antag,CHRM1 PAM,CHO-K1 Ca antag,M1 ag,CHO-K1 Ca ag,CHO-K1 Ca PAM
O=C(CSc1nnnn1C1CC2CCC1C2)Nc1ccnc2ccccc12 (stereo not drawn),32.3*,-15.8,36.5*,6.4,12.8,1.5
CC(Nc1nc(-c2ccncc2)nc2ccccc12)c1ccccc1 (stereo not drawn),17.2,-8.0,-3.4,-7.3,-0.4,-7.6
COc1ccc(NS(=O)(=O)c2ccc(C(=O)N3CCCCCC3)cc2)cc1,12.9,-15.1,-4.5,23.3*,18.1*,-9.7
C=C[C@@H]1c2cc(C)ccc2N(S(=O)(=O)c2ccc(C)cc2)[C@H](c2ccccc2C(F)(F)F)C1(C#N)C#N,-7.7,14.3,-16.9,-2.4,1.8,24.6
Cc1cccc(OCC(=O)Nc2ccc(N3CCN(C(=O)c4ccccc4)CC3)cc2)c1C,26.9*,-12.4,3.7,0.9,9.8,-3.0
Cc1ccccc1CN1CCC(n2nccc2NC(=O)CCOc2ccccc2)CC1,-8.0,2.1,-4.0,-4.0,6.2,13.3
CN1CCC(N(C)S(=O)(=O)c2ccc(NC(=O)COc3ccc(F)cc3Cl)cc2)CC1,-19.8,11.1,-11.5,-2.4,5.0,18.6
CC(Oc1ccc(Cl)cc1Cl)c1ccn[nH]1 (stereo not drawn),-4.7,5.5,-5.8,-10.7,1.4,13.3
CC[C@]1(C(=O)OC)[C@H]2C(=O)N(C)C(=O)[C@H]2[C@H]2CN=C(SCc3ccc(OC)cc3)N21,-23.8,19.1,-11.7,1.1,0.7,15.2
Cc1cccc(NC(=O)CSc2nnc(-c3cnccn3)n2Cc2ccco2)c1,17.8,-8.6,29.4*,-1.6,-0.6,-7.8
CC(C)C(=O)N1CCN(c2ccc(NC(=O)COc3ccccc3[N+](=O)[O-])cc2)CC1,36.6*,-26.1,39.7*,3.8,12.6,-19.0
CN1C[C@@H]2C(c3ccc(C(F)(F)F)cc3)C3(c4cccnc4)CC2(C3)[C@H]1c1ccccc1 (stereo partly drawn),31.5*,-32.2,-12.4,-9.5,0.2,22.3
CC(C)Cn1c(SCC(=O)N2CCOCC2)nc2ccccc2c1=O,11.9,-3.8,10.0,-3.3,-0.2,-6.6
OC(c1cc(C(F)(F)F)nc2c(Cl)cc(Cl)cc12)C1CCCCN1 (stereo not drawn),-8.2,7.5,-0.6,2.8,17.7*,15.3
N=C(CC1CC(=O)NC(=O)C1)C1=C(O)CCCC1=O,-12.3,6.6,-7.7,-3.7,0.5,13.6
O=C(/C(=C/c1ccc(Cl)cc1)c1nc2ccccc2[nH]1)c1cccs1,94.4*,-36.3,-10.8,-11.4,1.8,4.5
CCOc1ccc(S(=O)(=O)NCc2ccncc2)cc1,17.0,-5.8,15.1,1.1,7.0,-1.8
CCC(=O)Nc1cc(-c2cc3ccccc3oc2=O)ccc1OC,-8.1,8.0,-14.5,-4.0,0.1,11.3
O=C1COc2ccc(C(=O)CSc3nnc(Cc4ccccc4)o3)cc2N1,-5.0,1.3,-2.9,-1.2,1.8,8.5
O=C(C[n+]1cccc(Br)c1)c1ccc(-c2ccccc2)cc1,38.4*,-27.4,0.0,-11.1,2.9,13.3
Cc1cc(C)n(-c2nc(Nc3ccccc3C(F)(F)F)nc(-n3nc(C)cc3C)n2)n1,38.1,-19.0,5.3,4.4,19.1*,-0.5
CCOC(=O)C1(C(=O)OCC)NC(=O)CC1CC (stereo not drawn),-15.7,6.0,-16.5,0.0,0.9,14.0
COCc1c(C(=O)OCC(=O)NCc2ccco2)oc2ccccc12,-6.2,3.1,24.4*,-7.0,0.0,-14.0
COc1cccc(CN(C)CCCn2ccc(NC(=O)OCc3ccccc3)nc2=O)c1,-8.7,2.3,-13.8,-9.3,0.4,22.1
Cc1c(NC(=O)CSCc2ccco2)c(=O)n(-c2ccccc2)n1C,-4.3,6.2,5.6,-4.3,0.3,-17.1
SMILES,M1 antag,CHRM1 PAM,CHO-K1 Ca antag,M1 ag,CHO-K1 Ca ag,CHO-K1 Ca PAM
COc1cccc(NC(=O)C(c2ccccc2)N2CCCCC2)c1 (stereo not drawn),50.4*,-23.1,-11.2,-6.1,-0.1,3.6
Fc1ccc(-n2c(=S)[nH]c3cccnc32)cc1,-8.0,1.0,-9.0,-5.3,0.2,11.5
Cn1nnnc1SCC(=O)c1ccc(Br)s1,20.2,-3.4,-4.1,-5.4,-0.3,-7.9
CCOc1ccccc1C1C(C#N)=C(N)Oc2cc(C)n(Cc3ccccn3)c(=O)c21 (stereo not drawn),-3.0,10.1,31.6*,-1.4,-0.7,-7.2
CCc1nnc(NC(=O)c2cc(Cl)ccn2)s1,7.9,-8.2,-1.3,-5.1,0.4,-8.3
CS(=O)(=O)c1ccc(N2CCN(c3ccccn3)CC2)c([N+](=O)[O-])c1,-10.4,14.8,-7.6,-3.4,2.6,4.3
CCN(CC)CCOC(=O)c1ccc(NC(=O)C2(c3ccccc3)CCCC2)cc1,46.3*,-19.4,-1.2,-4.7,1.9,18.6
O=C(/C=C1\NC2(CCCC2)Cc2ccccc21)C(=O)N/N=C/c1ccc(O)c(O)c1,-10.5,18.8,-0.1,16.9*,1.2,7.8
Cc1c(OCC(=O)N2CCC(C(=O)O)CC2)ccc2c3c(c(=O)oc12)CCCC3,-3.5,1.0,2.2,0.2,0.3,-11.4
Cc1ccc(S(C)(=O)=O)cc1C(=O)OCC(=O)N1CCCC1=O,-6.2,6.5,-2.9,-1.7,1.2,-2.6
O=C(CNCCO)N1N=C(c2cccs2)CC1c1cccs1 (stereo not drawn),-9.0,6.6,-16.2,-15.8,0.2,7.7
CCc1nc2ccc(C(=O)NCc3ccc(OC)cc3)cn2c1N(C)Cc1ccc(OC)cc1,15.3,-18.2,2.5,-8.2,1.9,-0.2
C=C1C(C(=O)Nc2ccc(OC)cc2)C1C(=O)Nc1ccc(OC)cc1 (stereo not drawn),25.1*,-4.1,1.2,-2.6,0.0,-13.3
CCCn1c(N)c(C(=O)NS(=O)(=O)c2ccc(C)cc2)c(=O)n(C)c1=O,-3.3,5.8,6.4,-0.2,16.6*,2.5
CCOC(=O)NC(=O)/C(C#N)=C\Nc1sccc1C(=O)OC,3.3,6.4,0.1,0.1,18.1*,8.7
CSc1ncc(CN2CCN(C3CCCC3)C(CCO)C2)cn1 (stereo not drawn),33.5*,-18.3,-2.1,-6.3,12.9,15.5
CCOC(=O)C1(CCCc2ccccc2)CCN(C(=O)CCC2=NNC(=O)CC2)CC1,5.7,-4.8,17.1,-6.5,25.3*,2.7
O=C(c1cccc(C(F)(F)F)c1)C1CCCN(Cc2cccn2-c2ccccn2)C1 (stereo not drawn),35.3*,-35.6,-0.4,-14.4,2.2,4.8
Cc1c(C(c2cccc([N+](=O)[O-])c2O)c2c(C)n(C)n(-c3ccccc3)c2=O)c(=O)n(-c2ccccc2)n1C,-8.3,6.5,-11.4,-6.3,0.7,24.9
O=c1c(Cl)c(Cl)cnn1Cc1nnc(-c2ccccc2Br)o1,94.0*,-35.4,95.1*,85.7*,70.7*,-6.8
